PubChem BioAssay (EPA / NIEHS)
Inconclusive results are not listed. Active and inactive are the calls of the source. How the source made its calls: active means hit-call score of the fitted dose curve at least 0.9, where 1 is the maximum; inconclusive means response in the unintended direction; inactive means score below 0.9.

target: Nuclear receptor subfamily 4 group A member 2 (Homo sapiens) (UniProt P43354); test: ATG_NURR1_TRANS: Attagene TRANS-FACTORIAL HepG2 Assay for human Nuclear Receptor Related Protein 1 (NURR1) (AID 2282985); conditions: HepG2 Attagene TRANS reporter, mRNA readout
Protocol: ATG_TRANS is a cell-based, multiplexed-readout assay that uses HepG2, a human liver cell line, with measurements taken at 24 hours after chemical dosing in a 24-well plate.ATG_NURR1_TRANS is one of 30 assay component(s) measured or calculated from the ATG_TRANS assay. It is designed to make measurements of mRNA induction, a form of inducible reporter, as detected with fluorescence intensity signals by Reverse transcription polymerase chain reaction (RT-PCR) and Capillary electrophoresis technology.Data from the assay component ATG_NURR1_TRANS was analyzed into 1 assay endpoint. This assay endpoint, ATG_NURR1_TRANS, was analyzed in the positive analysis fitting direction relative to DMSO as the negative control and baseline of activity. Using a type of inducible reporter, measures of mRNA for gain-of-signal activity can be used to understand the reporter gene at the transcription factor-level as they relate to the gene NR4A2. Furthermore, this assay endpoint can be referred to as a primary readout, because this assay has produced multiple assay endpoints where this one serves a reporter gene function. To generalize the intended target to other relatable targets, this assay endpoint is annotated to the nuclear receptor intended target family, where the subfamily is orphan.
Human liver HepG2 cells are transiently transfected with multiple reporter transcription units (MRTUs) in 6-well plates using FuGene 6 reagent (Roche; 3 ml FuGene/1 mg DNA). The MRTU constructs are regulated by a cis-regulating element (promoter). […] A major difference between the CIS and TRANS system is that in CIS activities of endogenous TFs are measured, whereas the TRANS assay evaluates changes in activities of exogenous, chimeric NR-Gal4 proteins. […] At the end of 24 hour incubation, total RNA was isolated using TriZol reagent (Invitrogen). The isolated RNA is then reverse-transcribed using oligo(dT) primer and Mo-MLV reverse transcriptase (Invitrogen) with DNAse I (Ambion) treatment for 30 min. The one-tenth of the produced cDNA was amplified by PCR using Taq DNA polymerase (Invitrogen) and two reporter sequence-specific primers. The PCR products were fluorescently labeled by primer extension with 6-arboxyfluorescein (6-FAM) 5'-labeled reporter sequence-specific primer (2 min at 95 C, 20 s at 68 C and 10 min at 72 C) and these products were digested with 5U of HpaI (New England Biolabs) for 2h at 37 C. The fragments were purified using Qiaquick PCR columns (Qiagen), analyzed on an ABI 3130xL genetic analyzer (Applied Biosystems) with peak positions identified by using a set of X-rhodamine (ROX)-labeled MapMarker1000 molecular weight standards (BioVentures). The raw capillary electrophoresis data was processed using Attagraph software (Attagene).

Sequence of Nuclear receptor subfamily 4 group A member 2 (Homo sapiens) (P43354 whole entry, looked up): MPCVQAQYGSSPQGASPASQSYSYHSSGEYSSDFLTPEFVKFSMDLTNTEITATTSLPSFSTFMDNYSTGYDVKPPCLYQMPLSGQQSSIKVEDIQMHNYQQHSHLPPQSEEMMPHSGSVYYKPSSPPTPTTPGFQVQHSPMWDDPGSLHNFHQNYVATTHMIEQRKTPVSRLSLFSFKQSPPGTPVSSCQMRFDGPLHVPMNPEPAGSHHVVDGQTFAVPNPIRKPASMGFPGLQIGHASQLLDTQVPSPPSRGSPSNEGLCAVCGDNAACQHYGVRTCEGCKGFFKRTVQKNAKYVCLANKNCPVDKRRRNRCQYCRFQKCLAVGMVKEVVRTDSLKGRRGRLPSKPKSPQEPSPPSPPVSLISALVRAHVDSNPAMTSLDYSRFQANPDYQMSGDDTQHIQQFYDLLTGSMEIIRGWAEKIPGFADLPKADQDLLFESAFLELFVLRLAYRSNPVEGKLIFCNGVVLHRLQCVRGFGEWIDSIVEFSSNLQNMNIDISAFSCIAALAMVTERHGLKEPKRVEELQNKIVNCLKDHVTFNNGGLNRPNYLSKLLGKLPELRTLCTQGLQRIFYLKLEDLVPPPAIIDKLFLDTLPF

Row | SMILES | outcome | AC50
1 | CCOP(=S)(OCC)SCSc1ccc(Cl)cc1 | inactive | –
2 | CCOc1ccc(C(C)(C)COCc2cccc(Oc3ccccc3)c2)cc1 | inactive | –
3 | CSC(C)(C)C=NO | inactive | –
4 | CCCCN(CCCC)SN(C)C(=O)Oc1cccc2c1OC(C)(C)C2 | inactive | –
5 | COC(=O)C(F)(F)C(F)(F)OC(F)(C(F)(F)F)C(F)(F)OC(F)=C(F)F (stereo not given) | inactive | –
6 | OCC(F)(F)OC(F)(F)C(F)(F)OC(F)(F)CO | inactive | –
7 | Oc1ccc(I)cc1 | inactive | –
8 | Nc1cc2c3c(c1)C(c1ccccc1)=N[C@@H](NC(=O)c1cccnc1)C(=O)N3CC2 | inactive | –
9 | O=S(=O)(F)C(F)(F)C(F)(F)C(F)(F)C(F)(F)C(F)(F)C(F)(F)C(F)(F)C(F)(F)F | inactive | –
10 | CCOP(=S)(OCC)SCn1nnc2ccccc2c1=O | – | 100 µM (active)
11 | COP(=O)(CCC(=O)NCO)OC | inactive | –
12 | N#Cc1c(-c2ccc(Cl)cc2)[nH]c(C(F)(F)F)c1Br | inactive | –
13 | ClC(Cl)(Cl)c1ccccc1 | inactive | –
14 | O=C(O)C(F)(OC(F)(F)C(F)(F)C(F)(F)F)C(F)(F)F (stereo not given) | inactive | –
15 | [N-]=[N+]=[N-] | inactive | –
16 | C/C(=N\NC(=O)Nc1cc(F)cc(F)c1)c1ncccc1C(=O)O | inactive | –
17 | COP(=O)(O)OC | inactive | –
18 | N#C/C=C/c1ccccc1 | inactive | –
19 | CC(=O)CCc1ccc2c(c1)OCO2 | inactive | –
20 | O=C(O)C(F)(F)C(F)(F)C(=O)O | inactive | –

Row | SMILES | outcome | AC50
21 | CC(C)(C)N(NC(=O)c1ccc(Cl)cc1)C(=O)c1ccccc1 | inactive | –
22 | CCOP(=S)(S)OCC | inactive | –
23 | CCN(CC)c1ccccc1 | inactive | –
24 | CCCN(CCC)c1c([N+](=O)[O-])cc(C(C)C)cc1[N+](=O)[O-] | inactive | –
25 | CCCCC(CC)COP(=O)(Oc1ccccc1)Oc1ccccc1 (stereo not given) | – | 21.8 µM (active)
26 | c1nc[nH]n1 | inactive | –
27 | CC(C)(C)OOC(C)(C)C | inactive | –
28 | CCOP(=S)(NC(C)C)Oc1ccccc1C(=O)OC(C)C (stereo not given) | – | 57.4 µM (active)
29 | OCC(F)(F)OC(F)(F)C(F)(F)OC(F)(F)C(F)(F)OC(F)(F)CO | inactive | –
30 | CCCCCCCc1ccc(O)cc1 | inactive | –
31 | N#Cc1ccc(O)cc1 | inactive | –
32 | CCCCOCCOP(=O)(OCCOCCCC)OCCOCCCC | inactive | –
33 | C=C(C)C(=O)OCC1CO1 (stereo not given) | inactive | –
34 | Cc1c([N+](=O)[O-])cc2c(c1[N+](=O)[O-])C(C)(C)CC2(C)C | – | 14.6 µM (active)
35 | CCOC(=O)c1ccccc1C(=O)OCC | inactive | –
36 | C=CC(=O)OCC(F)(F)C(F)F | inactive | –
37 | CC(O)C(F)(F)C(F)(F)F (stereo not given) | inactive | –
38 | Cn1[nH]nnc1=S | inactive | –
39 | C=CC(=O)OCC(CC)(COC(=O)C=C)COC(=O)C=C | inactive | –
40 | CC(=O)c1ccc(-c2ccccc2)cc1 | inactive | –
